This is an account of results in PubChem BioAssay (NCATS).

SMILES strings stand for the structures. Several values for one entry are separate records, joined by “and”; a condition that tells them apart may be missing. Equal entries are not always repeated. Results filed as inconclusive are left out. A number with no mark means an inactive call. Activity calls are given as the source filed them. Calls follow the shape of the dose curve; as a rule, active = well fitted inhibition curve with a large enough effect; inconclusive = small, poorly fitted or top-dose-only effect; inactive = flat fitted curve, though single readings scatter.

One test has as its system P93_24. The experiment in a line: qHTS profiling for inhibitors of Plasmodium falciparum proliferation (AID 504749). Also: potency is read from the fitted curve at half-maximal effect. Conditions: P. falciparum in erythrocytes, SYBR Green DNA, 72 h; series mostly up to 28.7 µM. The essentials:
(§1)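 Fluorescence of SYBR Green-bound parasite DNA, read at 485/535 nm, served as the growth measure. Infected erythrocytes were cultured with compound 72 h; artemisinin (0.29 uM) and DMSO wells defined the normalization range.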

Another test has as its system P94_40. The description is as above. Conditions: P. falciparum in erythrocytes, SYBR Green DNA, 72 h; series mostly up to 28.7 µM. In short, it runs like this: as §1
A further test deals with PAD. The description is as above. Conditions: P. falciparum in erythrocytes, SYBR Green DNA, 72 h; series mostly up to 28.7 µM. The essentials: as §1
Another test relates to PC15. Described as above. Conditions: P. falciparum in erythrocytes, SYBR Green DNA, 72 h; series mostly up to 28.7 µM. The essentials:
as §1

The next test concerns PC26. The description is as above. Conditions: P. falciparum in erythrocytes, SYBR Green DNA, 72 h; series mostly up to 28.7 µM. In short, it runs like this:
as §1

The next test deals with PC49. Described as above. The note with it: P. falciparum in erythrocytes, SYBR Green DNA, 72 h; series mostly up to 28.7 µM. The essentials: as §1
For a further test, the system named is SC27B. The description is as above. The note with it: P. falciparum in erythrocytes, SYBR Green DNA, 72 h; series mostly up to 28.7 µM. In short, it runs like this:
as §1

Another test concerns TAB109. The description is as above. Conditions: P. falciparum in erythrocytes, SYBR Green DNA, 72 h; series mostly up to 28.7 µM. The essentials:
as §1

For the next test, the system named is TAB113. The description is as above. Conditions: P. falciparum in erythrocytes, SYBR Green DNA, 72 h; series mostly up to 28.7 µM. In short, it runs like this:
as §1

For another test, the system named is TAB165. Described as above. Conditions: P. falciparum in erythrocytes, SYBR Green DNA, 72 h; series mostly up to 28.7 µM. The essentials: as §1
A further test has as its system CRL-7250. The experiment in a line: Cytotoxic Profiling of Annotated Libraries Using Quantitative High-Throughput Screening (AID 1296008). Also: potency is read from the fitted curve at half-maximal effect. As to max response: % is scaled to controls: 0 for no effect and ±100 for the full control effect. The note with it: Five cell lines viability, CellTiter-Glo ATP luminescence, 48-72 h; max response: stronger effect = lower value. In short, it runs like this:
(§2)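 Compounds were pin-transferred onto cells and incubated 48 or 72 hr at 37 degree Celsius, 95% humidity. CellTiter-Glo was added, plates sat 10 min at room temperature, then ATP-coupled luminescence was imaged as the viability read-out.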
In general terms: In ATP-based viability assays light output follows the ATP content of the culture.

In a further test the test system is HEK293. The test is described as above. Conditions: Five cell lines viability, CellTiter-Glo ATP luminescence, 48-72 h; max response: stronger effect = lower value. In short, it runs like this: as §2
In test [1] the test system is HaCat. The test is described as above. The note with it: Five cell lines viability, CellTiter-Glo ATP luminescence, 48-72 h; max response: stronger effect = lower value. The essentials:
as §2

The subject of another test is KB-3-1. The test is described as above. Conditions: Five cell lines viability, CellTiter-Glo ATP luminescence, 48-72 h; max response: stronger effect = lower value. In short, it runs like this: as §2
A further test has as its system NIH3T3. The test is described as above. The note with it: Five cell lines viability, CellTiter-Glo ATP luminescence, 48-72 h; max response: stronger effect = lower value. The essentials:
as §2

The subject of test [2] is HACAT. Kind of test: qHTS assay to identify novel small-molecules to repurpose for Merkel cell carcinoma treatment (AID 1296009). The note with it: MCC and control cell lines, CellTiter-Glo viability, 72 h; at 44.8 µM (top of the series) unless noted. In short, it runs like this: (§3)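 Luminescence from CellTiter-Glo, read 10 min after addition at room temperature, reported viability following a 72 hr, 37 degree celsius treatment with NPC or MIPE compounds in titration; values normalized to plate controls.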
(In qHTS, concentration-response curves come from the screen itself.)

A further test relates to HEK293T. The test is described as above. Conditions: MCC and control cell lines, CellTiter-Glo viability, 72 h; at 44.8 µM (top of the series). The essentials:
as §3

The next test relates to MCC-13. The description is as above. The note with it: MCC and control cell lines, CellTiter-Glo viability, 72 h; series mostly up to 46 µM. In short, it runs like this:
as §3

The next test concerns MCC-26. Described as above. The note with it: MCC and control cell lines, CellTiter-Glo viability, 72 h; series mostly up to 46 µM. The essentials: as §3
The subject of another test is W2. Kind of test: qHTS profiling for inhibitors of Plasmodium falciparum proliferation (AID 504749). Also: potency is read from the fitted curve at half-maximal effect. The note with it: P. falciparum in erythrocytes, SYBR Green DNA, 72 h; series mostly up to 28.7 µM. The essentials: as §1
Also: nearly all actives have a fitted effect of over 60% in size.

As for `CCOC(=O)O[C@]1(C(=O)OCCl)CC[C@@H]2[C@H]3CCC4=CC(=O)C=C[C@]4(C)[C@@H]3[C@@H](O)C[C@@]21C`, the outcome in the test on P93_24, with PAD, with PC15, in the test on PC49, in the test on TAB109 and in the test on CRL-7250 was inactive. Also, the call in the test with HEK293, with HaCat [1], in the test with KB-3-1, in the test with NIH3T3, with HACAT [2] and in the test with HEK293T was inactive. Besides, the Potency entry in the test with P94_40, in the test on PC26, in the test on SC27B, with TAB113, in the test with TAB165 and with MCC-13 was “inactive” throughout.
For `CO[C@@H](C(=O)N1Cc2[nH]nc(NC(=O)c3ccc(N4CCN(C)CC4)cc3)c2C1)c1ccccc1`, the Potency in the test on CRL-7250 is 5.26 µM (active); in the test on HEK293, 4.18 µM (active); with HaCat [1], 2.35 µM (active); in the test with KB-3-1, 11.8 µM (active); in the test with NIH3T3, 14.8 µM (active).
On to `COc1cc(NC(=O)c2ccc(-c3ccc(Cl)cc3)o2)cc(OC)c1`, for which the compound was called inactive in the test with CRL-7250, in the test with HaCat [1] and with HACAT [2]. The max response in the test on HEK293 was 2.11%; in the test with KB-3-1 it was 5.65%; in the test with NIH3T3 it was 1.05%. Further, the Potency result in the test on MCC-13 was “inactive”.
On to `C[N+]1(C)[C@@H]2CC(OC(=O)[C@H](CO)c3ccccc3)C[C@H]1[C@H]1O[C@@H]12` (stereo not given in full), for which the max response in the test with CRL-7250 was 4.18%; in the test with KB-3-1 it was 2.27%; with NIH3T3, -3.27%. The compound was called inactive in the test on HEK293, with HaCat [1], in the test with HACAT [2] and in the test on HEK293T. Moreover, the Potency result in the test on MCC-13 and in the test with MCC-26 was “inactive” each time.
Turning to `COc1ccc2c3c1OC1C[C@@H](O)C=C[C@@]31CCN(C)C2` (stereo not given in full), the max response in the test with CRL-7250 is -0.2%; with HEK293 it was -3.03%; with KB-3-1 it was -3.8%; with NIH3T3, 1.03%. The outcome in the test with HaCat [1] and in the test on HACAT [2] was inactive. For the same compound, in the test with MCC-13, the Potency result is “inactive”.
Regarding `CC(C)n1nc(-c2ccc3oc(N)nc3c2)c2c(N)ncnc21`, the Potency in the test on CRL-7250 is 1 nM (active) and 58 nM (active); with HEK293 it was 1.7 nM (active) and 82 nM (active); in the test with HaCat [1], 3.26 µM (active); in the test with KB-3-1, 7.4 nM (active) and 116 nM (active); with NIH3T3 it was 5.3 nM (active) and 259 nM (active).
For `NC1CCC(Nc2nc(Nc3ccc(C(=O)N4CCCCC4)cc3)c3ncn(-c4cccc(F)c4)c3n2)CC1` (stereo not given), the compound was classed as inactive with CRL-7250, in the test with HEK293, with HaCat [1], with HACAT [2] and with HEK293T. Further, the max response in the test with KB-3-1 is -2.33%; with NIH3T3 it was 4.66%. The Potency entry in the test with MCC-13 and with MCC-26 was “inactive” in each case.
On to `CC=CC(=O)N(CC)c1ccccc1C`, for which the max response in the test with CRL-7250 is -6.43%; in the test on KB-3-1, 2.01%; in the test with NIH3T3, 3.96%. Also, the result with HEK293, in the test on HaCat [1], in the test with HACAT [2] and with HEK293T was inactive. Also, the Potency entry with MCC-13 and with MCC-26 was “inactive” each time.
Consider `CC1(C)CCC[C@@]2(C)[C@@H]1CC[C@@]1(C)OC(=O)C[C@H]21`, for which the max response in the test with CRL-7250 was 1.92%; with HEK293, -1.67%; with KB-3-1, 5.91%; with NIH3T3, 1.1%. In addition, the compound was called inactive in the test on HaCat [1] and in the test with HACAT [2]. In addition, the Potency result in the test with MCC-13 and in the test with MCC-26 was “inactive” throughout.
As to `Cc1cccc(C)c1OCC(C)N` (stereo not given), the outcome in the test on PAD, with PC15, in the test on TAB109, in the test with CRL-7250, in the test with HEK293 and in the test on HaCat [1] was inactive. Also, the outcome in the test with NIH3T3, with HACAT [2] and in the test with HEK293T was inactive. Also, the Potency result with PC26, with SC27B, in the test on TAB113, in the test on MCC-13 and in the test with MCC-26 was “inactive” in each case. The Potency with W2 was 6.01 µM (active). The max response in the test on KB-3-1 is 6.51%.
Turning to `CN1CCN(CCOc2cc(OC3CCOCC3)c3c(Nc4c(Cl)ccc5c4OCO5)ncnc3c2)CC1`, the Potency in the test with CRL-7250 is 10.3 µM (active); in the test on HEK293, 26.4 µM (active) and 16.4 µM (active); in the test on HaCat [1], 3.32 µM (active) and 366 nM (active); in the test on NIH3T3, 1.66 µM (active) and 651 nM (active). Moreover, the max response in the test with KB-3-1 was 2.81% and -8.03%.
`CC(=Cc1ccccc1)C=C1SC(=S)N(CC(=O)O)C1=O`: the max response is -0.535% in the test with CRL-7250, -4.91% in the test on HEK293 and -2.93% in the test with KB-3-1. Further, the compound was classed as inactive in the test with HaCat [1], in the test with NIH3T3 and in the test with HACAT [2]. The Potency result in the test with MCC-13 and in the test on MCC-26 was “inactive” throughout.
Regarding `C=C1C(=O)OC(CCCCCCCC)C1C(=O)O` (stereo not given), the call in the test on CRL-7250, in the test with HEK293, in the test with HaCat [1], in the test with HACAT [2] and in the test on HEK293T was inactive. Moreover, the values for the max response with KB-3-1 and with NIH3T3 were -17.3% and 2.38%, respectively. Further, the Potency result in the test with MCC-13 and with MCC-26 was “inactive” in each case.
`Clc1ccc(-c2nc3sccn3c2C=NOCc2ccc(Cl)c(Cl)c2)cc1`: the max response in the test on CRL-7250 is -8.97%; in the test on HEK293, -1.21%; in the test with KB-3-1 it was -5.79%; in the test on NIH3T3, -1.3%. For the same compound, the outcome in the test on HaCat [1] and in the test on HACAT [2] was inactive. Besides, the Potency entry in the test on MCC-13 and in the test on MCC-26 was “inactive” in each case.
Take `Nc1ncnc2c1ncn2[C@@H]1O[C@@H](CO)[C@H](O)[C@H]1O`: the result with CRL-7250, in the test on HEK293, in the test on HaCat [1], in the test with KB-3-1, in the test on HACAT [2] and with HEK293T was inactive. In addition, in the test with NIH3T3, the max response was -24.9%. Moreover, the Potency result with MCC-13 and with MCC-26 was “inactive” in each case.
For the compound `NC(N)=Nc1nc(CSCC/C(N)=N/S(N)(=O)=O)cs1`, the call with P93_24, in the test on PAD, in the test with PC15, in the test on PC49, with TAB109 and in the test with HEK293 was inactive. Besides, the compound was called inactive with HaCat [1], in the test on NIH3T3, in the test on HACAT [2] and in the test with HEK293T. The Potency result in the test on P94_40, with PC26, with SC27B, in the test on TAB113, in the test with TAB165 and with W2 was “inactive” each time. For the same compound, the Potency result in the test on MCC-13 is “inactive”. Moreover, the values for the max response in the test with CRL-7250 and in the test with KB-3-1 were -7.89% and 30.2%, respectively.
Take `CC(=O)O[C@]1(C(C)=O)CC[C@@H]2[C@@H]3C[C@H](C)C4=CC(=O)CC[C@]4(C)[C@H]3CC[C@@]21C`: the max response was 2.81% in the test with CRL-7250 and -6.3% in the test with NIH3T3. Further, the compound was called inactive in the test with HEK293, in the test on HaCat [1], in the test with KB-3-1, with HACAT [2] and in the test with HEK293T. The Potency result in the test with MCC-13 and with MCC-26 was “inactive” throughout.
